Test [1] can be described thus: NS1 protein of Zika virus - qHTS assay to identify small molecule inhibitors in human HEK 293 cells (AID 1347053). Further: series mostly up to about 46 µM; nearly all actives have a fitted effect of over 55% in size. A digest of the protocol:
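Inhibition of NS1 expression was scored in HEK 293 cells given compound 1 h ahead of MR766 virus (MOI = 0.5). Following 24 h at 37 C, two anti-NS1 antibodies generated a TR-FRET signal, scaled between uninfected and infected controls.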
In general terms: In qHTS, concentration-response curves come from the screen itself.

Test [2] has as its target T1, Tyrosine-protein phosphatase non-receptor type substrate 1 (Homo sapiens) + Leukocyte surface antigen CD47 (Homo sapiens) (UniProt P78324+Q08722). Briefly: CD47-SIRPalpha protein protein interaction - LANCE assay qHTS validation (AID 1347057; active means well fitted curve in the direction sought with a large enough effect in the signal ratio, with a control signal flat, not every such curve was filed as active; the % refers to the signal ratio; further: series mostly up to about 38 µM). A digest of the protocol: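 First, His-tagged CD47 and Eu-labelled anti-His antibody met the compound for 30 min; next, site-specifically biotinylated SIRPalpha was added for 30 min; finally streptavidin-APC was added before reading the TR-FRET ratio.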
In general terms: In TR-FRET formats the signal depends on donor and acceptor labels being close together.

Test [3] concerns the target T1, Tyrosine-protein phosphatase non-receptor type substrate 1 (Homo sapiens) + Leukocyte surface antigen CD47 (Homo sapiens). The test can be described thus: CD47-SIRPalpha protein protein interaction - HTRF assay qHTS validation (AID 1347058; active means well fitted curve in the direction sought with a large enough effect in the signal ratio, not every such curve was filed as active; the % refers to the signal ratio; further: series mostly up to about 38 µM). The method, boiled down:
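TR-FRET read (Ch1/Ch2 ratio) of soluble extracellular CD47 and Avi-biotinylated SIRPalpha domains in PBS pH 7.4 with 0.05% IGEPAL; 7-point compound titration. Sequential 30 min room-temperature steps; non-biotinylated SIRPalpha as control inhibitor.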

The target is the same in test [4]. The test can be described thus: CD47-SIRPalpha protein protein interaction - Alpha assay qHTS validation (AID 1347059).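 Further: bead proximity luminescence from CD47 binding SIRPalpha after compound preincubation with SIRPalpha.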 The method, boiled down:
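Soluble extracellular domains: Avi-tag biotinylated SIRPalpha (25 nM) preincubated 30 min RT with compound, then 6His-CD47 (12.5 nM) 30 min; Ni-NTA acceptor and streptavidin donor beads (10 ug/mL) 30 min, AlphaScreen read. PBS pH 7.4, 0.05% IGEPAL.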

Test [5] addresses Parathyroid hormone/parathyroid hormone-related peptide receptor (Homo sapiens) (UniProt Q03431). The test can be described thus: qHTS for PTHR1 Agonists: Optimization Screen against the NCGC LOPAC library (AID 1347079).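 Further: GloSensor cAMP luminescence in HEK-293 GP2 cells expressing human PTHR1 with IBMX.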 A digest of the protocol: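 Agonist readout: GloSensor cAMP luminescence, read after 15 min at room temperature. HEK-293-derived GP2 line carries PTHR1; compounds tested as a titration for 1 hr at 37C in presence of IBMX. M-PTH (1-15) served as control.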

Test [6] addresses N-terminal Xaa-Pro-Lys N-methyltransferase 1 (Homo sapiens) (UniProt Q9BV86). Briefly: qHTS Assay for Inhibitors of N-terminal methyltransferase 1 (NTMT1): LOPAC validation of the NTMT1 SAHH-coupled ThioGlo3 Assay (AID 1347143). Further: nearly all actives have a fitted effect of over 70% in size. Further: potency means the concentration at half of the fitted maximal effect. A digest of the protocol:
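Fluorescence read-out (excitation 340nm, emission 450nm) of SAH-derived thiol, measured via SAHH coupling and ThioGlo3, taken immediately and after a 30 min room-temperature reaction, then normalized to the background read. Enzyme: NTMT1 at 125nM; cofactor SAM 100uM in the added reagent.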

The test system of test [7] is Zika virus NS2B-NS3 protease (unlinked). Briefly: Optimization of GU AMC qHTS for Zika virus inhibitors: Unlinked NS2B-NS3 protease assay (AID 1347151). Further: nearly all actives have a fitted effect of over 80% in size. Further: potency means the concentration at half of the fitted maximal effect. A digest of the protocol:
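Percent inhibition is derived from the 15-min change in AMC fluorescence, normalized against no-inhibitor and no-enzyme controls, then fitted to a 4-parameter Hill curve. Aprotinin was the intraplate control.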

This note sets out measurements from PubChem BioAssay (NCATS).

Structures are written as SMILES. Records with an inconclusive call do not appear. Active and inactive are the calls of the source. Unless noted, the call rests on the fitted dose curve; in most records, active means well fitted curve in the direction sought with a large enough effect; inconclusive means small, poorly fitted or top-dose-only effect, or another doubt; inactive means no such curve, though single readings can be large; an effect the other way counts as inactive or inconclusive.

Chain of N-terminal Xaa-Pro-Lys N-methyltransferase 1 (Homo sapiens) (Q9BV86 whole entry, looked up): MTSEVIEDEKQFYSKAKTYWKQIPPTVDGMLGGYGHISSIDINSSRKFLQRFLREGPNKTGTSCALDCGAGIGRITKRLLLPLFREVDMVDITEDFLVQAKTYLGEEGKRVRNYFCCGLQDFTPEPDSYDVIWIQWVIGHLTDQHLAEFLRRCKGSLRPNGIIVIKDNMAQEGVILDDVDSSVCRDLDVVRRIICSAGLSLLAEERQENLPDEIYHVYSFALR
Chain of Parathyroid hormone/parathyroid hormone-related peptide receptor (Homo sapiens) (Q03431 whole entry, looked up): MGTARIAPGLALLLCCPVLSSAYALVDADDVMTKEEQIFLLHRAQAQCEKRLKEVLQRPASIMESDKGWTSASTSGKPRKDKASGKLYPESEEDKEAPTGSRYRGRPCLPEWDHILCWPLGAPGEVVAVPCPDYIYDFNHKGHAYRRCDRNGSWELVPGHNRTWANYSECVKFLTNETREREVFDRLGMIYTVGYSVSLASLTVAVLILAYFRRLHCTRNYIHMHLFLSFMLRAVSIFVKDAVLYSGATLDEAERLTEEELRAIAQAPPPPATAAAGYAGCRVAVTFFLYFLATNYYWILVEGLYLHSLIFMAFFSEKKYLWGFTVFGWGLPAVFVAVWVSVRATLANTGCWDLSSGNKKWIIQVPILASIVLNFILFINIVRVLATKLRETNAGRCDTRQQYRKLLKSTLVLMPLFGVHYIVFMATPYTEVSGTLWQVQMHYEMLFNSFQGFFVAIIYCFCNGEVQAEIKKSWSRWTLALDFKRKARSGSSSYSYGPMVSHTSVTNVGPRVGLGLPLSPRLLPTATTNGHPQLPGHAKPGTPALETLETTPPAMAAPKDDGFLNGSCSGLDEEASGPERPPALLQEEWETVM
T1 sequence (P78324 whole entry, looked up): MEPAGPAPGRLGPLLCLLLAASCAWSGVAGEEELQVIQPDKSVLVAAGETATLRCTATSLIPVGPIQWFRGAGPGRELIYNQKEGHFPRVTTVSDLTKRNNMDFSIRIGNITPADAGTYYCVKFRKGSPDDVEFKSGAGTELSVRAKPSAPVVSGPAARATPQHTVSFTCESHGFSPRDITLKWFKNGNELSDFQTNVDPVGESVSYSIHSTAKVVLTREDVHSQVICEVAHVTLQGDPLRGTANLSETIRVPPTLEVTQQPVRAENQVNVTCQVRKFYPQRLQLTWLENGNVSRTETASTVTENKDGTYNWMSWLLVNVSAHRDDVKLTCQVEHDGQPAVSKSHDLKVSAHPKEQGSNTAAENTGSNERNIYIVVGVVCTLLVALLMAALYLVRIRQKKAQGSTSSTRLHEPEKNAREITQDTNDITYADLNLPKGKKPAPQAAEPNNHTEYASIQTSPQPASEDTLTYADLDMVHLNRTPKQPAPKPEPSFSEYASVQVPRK
T1 sequence (Q08722 whole entry, looked up): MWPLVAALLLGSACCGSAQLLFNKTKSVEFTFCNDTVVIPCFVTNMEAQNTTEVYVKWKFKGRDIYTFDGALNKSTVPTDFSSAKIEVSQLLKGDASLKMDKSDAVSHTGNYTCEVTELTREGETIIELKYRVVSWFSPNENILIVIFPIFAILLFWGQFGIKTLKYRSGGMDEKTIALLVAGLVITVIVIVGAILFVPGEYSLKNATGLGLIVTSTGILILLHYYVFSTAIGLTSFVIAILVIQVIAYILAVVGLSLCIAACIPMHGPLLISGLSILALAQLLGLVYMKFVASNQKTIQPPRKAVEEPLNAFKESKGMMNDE

Consider `NCCCCN`, for which the Potency entry in test [1], in test [2], in test [4], in test [5], in test [6] and in test [7] was “inactive” each time. The outcome in test [3] was inactive.
In the case of `OC[C@H]1NC[C@@H](O)[C@@H]1O`, the Potency result in test [1], in test [2], in test [4], in test [5], in test [6] and in test [7] was “inactive” each time. In addition, the result in test [3] was inactive.
For `COc1ccc(C(=O)NCc2cccnc2)cc1C(=O)NCc1cccnc1`, the Potency entry in test [1], in test [2], in test [4], in test [5], in test [6] and in test [7] was “inactive” each time. Besides, the outcome in test [3] was inactive.
Take `[Li+]`: the Potency result in test [1], in test [2], in test [4], in test [5], in test [6] and in test [7] was “inactive” throughout. Besides, in test [3], the result was inactive.
Consider `Nc1ncnc2c1nc(Sc1ccc(Cl)cc1)n2[C@H]1OC2COP(=O)(O)O[C@@H]2C1O` (some centres undefined), for which the Potency entry in test [1], in test [2], in test [4], in test [5], in test [6] and in test [7] was “inactive” throughout. The result in test [3] was inactive.
For `C=CCN1CCc2cc(O)c(O)cc2C(c2ccccc2)C1` (centres undefined), the Potency entry in test [1], in test [2], in test [4], in test [5] and in test [7] was “inactive” throughout. The outcome in test [3] was inactive. For the same molecule, the Potency in test [6] was 35.5 µM (active).
For `CCn1c(=O)[nH]c2cc(Cl)c(Cl)cc21`, the Potency result in test [1], in test [2], in test [4], in test [5], in test [6] and in test [7] was “inactive” in each case. For the same molecule, the outcome in test [3] was inactive.
Regarding `CCCn1c(=O)c(C)cn2nc(N)nc12`, the Potency result in test [1], in test [2], in test [4] and in test [5] was “inactive” in each case. For the same molecule, the outcome in test [3] was inactive. Also, the Potency in test [6] was 39.8 µM (active); in test [7] it was 29.9 µM (active).
Regarding `Oc1ccc(Cn2cc[nH]c2=S)cc1`, the Potency entry in test [1], in test [2], in test [4], in test [5] and in test [7] was “inactive” in each case. The result in test [3] was inactive. The Potency in test [6] was 50.1 µM (active).
In the case of `N[C@H]1CONC1=O`, the Potency entry in test [1], in test [2], in test [4], in test [5], in test [6] and in test [7] was “inactive” each time. In addition, the result in test [3] was inactive.
As to `CCCN(CCc1ccccc1)C1CCc2c(O)cccc2C1` (centres undefined), the Potency entry in test [1], in test [2], in test [4], in test [5], in test [6] and in test [7] was “inactive” each time. Further, the result in test [3] was inactive.
As for `NC(N)=N[C@@H](CCC(=O)O)C(=O)O`, the Potency result in test [1], in test [2], in test [4], in test [5], in test [6] and in test [7] was “inactive” each time. Moreover, the outcome in test [3] was inactive.
In the case of `O=C(O)C1CCCNC1` (centres undefined), the Potency result in test [1], in test [2], in test [4], in test [5], in test [6] and in test [7] was “inactive” throughout. Also, in test [3], the result was inactive.
`Nc1ncnc2c1ncn2C1CCCO1` (centres undefined): the Potency entry in test [1], in test [2], in test [4], in test [5], in test [6] and in test [7] was “inactive” each time. Moreover, the outcome in test [3] was inactive.
Take `CCCCCCCCCC(=O)NC(CN1CCOCC1)[C@H](O)c1ccccc1` (some centres undefined): the Potency entry in test [1], in test [2], in test [4], in test [5], in test [6] and in test [7] was “inactive” in each case. The result in test [3] was inactive.
For `Cn1c(=O)[nH]c2ncn(C)c2c1=O`, the Potency result in test [1], in test [2], in test [4], in test [5], in test [6] and in test [7] was “inactive” throughout. The result in test [3] was inactive.
For the molecule `OC[C@H]1O[C@@H](n2cnc3cncnc32)[C@H](O)[C@@H]1O`, the Potency result in test [1], in test [2], in test [4], in test [5] and in test [7] was “inactive” each time. Further, in test [3], the result was inactive. In test [6], the Potency is 3.16 µM (active).
As for `CC(N)(Cc1ccc(O)c(O)c1)C(=O)O` (centres undefined), the Potency entry in test [1], in test [2], in test [4], in test [5] and in test [7] was “inactive” each time. Further, the result in test [3] was inactive. For the same molecule, the Potency in test [6] was 56.2 µM (active).
Turning to `CC(=O)N[C@@H](Cc1c[nH]c2ccccc12)C(=O)OCc1cc(C(F)(F)F)cc(C(F)(F)F)c1`, the Potency entry in test [1], in test [2], in test [4], in test [5], in test [6] and in test [7] was “inactive” throughout. The outcome in test [3] was inactive.
As to `COc1cc(C(O)C(=O)O)ccc1O` (centres undefined), the Potency entry in test [1], in test [2], in test [4], in test [5], in test [6] and in test [7] was “inactive” throughout. Moreover, the outcome in test [3] was inactive.
As to `NC(N)=[N+]1CCc2ccccc2C1`, the Potency entry in test [1], in test [2], in test [4], in test [5], in test [6] and in test [7] was “inactive” throughout. In addition, the outcome in test [3] was inactive.
`NCCS(=O)O`: the Potency entry in test [1], in test [2], in test [4], in test [5], in test [6] and in test [7] was “inactive” each time. Besides, the result in test [3] was inactive.
Regarding `O=C(O)C1=CCCN(CCON=C(c2ccccc2)c2ccccc2)C1`, the Potency result in test [1], in test [2], in test [4], in test [5], in test [6] and in test [7] was “inactive” in each case. In addition, the result in test [3] was inactive.
For the molecule `NC(=O)c1cc[n+](CC2=C(C(=O)O)N3C(=O)[C@@H](NC(=O)[C@@H](c4ccccc4)S(=O)(=O)[O-])[C@H]3SC2)cc1`, the Potency result in test [1], in test [2], in test [4], in test [5], in test [6] and in test [7] was “inactive” throughout. Moreover, the outcome in test [3] was inactive.
Regarding `CN(CC[C@@H](Oc1ccc(C(F)(F)F)cc1)c1ccccc1)CC(=O)O`, the Potency entry in test [1], in test [2], in test [4], in test [5], in test [6] and in test [7] was “inactive” each time. The result in test [3] was inactive.
Turning to `O=C(O)C1CCNCC1`, the Potency entry in test [1], in test [2], in test [4], in test [5], in test [6] and in test [7] was “inactive” each time. In test [3], the outcome was inactive.
As for `CC(=O)C(C)=O`, the Potency result in test [1], in test [2], in test [4], in test [5], in test [6] and in test [7] was “inactive” in each case. Further, the outcome in test [3] was inactive.
`Fc1ccc(CN(C2=NCCN2)c2c(Cl)cccc2Cl)cc1`: the Potency entry in test [1], in test [2], in test [4], in test [5], in test [6] and in test [7] was “inactive” in each case. Also, the outcome in test [3] was inactive.
For the molecule `COCc1nc2c([nH]1)c(=O)n(C)c(=O)n2CC(C)C`, the Potency result in test [1], in test [2], in test [4], in test [5], in test [6] and in test [7] was “inactive” each time. Besides, the result in test [3] was inactive.
On to `CCCCOc1cc(CC2CNC(=O)N2)ccc1OC` (centres undefined), for which the Potency result in test [1], in test [2], in test [4], in test [5], in test [6] and in test [7] was “inactive” in each case. For the same molecule, the outcome in test [3] was inactive.
As for `CC(C)C[C@H](NC(=O)C1OC1C(=O)O)C(=O)NCCCCN=C(N)N` (some centres undefined), the Potency result in test [1], in test [2], in test [4], in test [5], in test [6] and in test [7] was “inactive” in each case. Also, the result in test [3] was inactive.
On to `O=C(c1ccc2c(c1)OCCO2)N1CCCCC1`, for which the Potency entry in test [1], in test [2], in test [4], in test [5], in test [6] and in test [7] was “inactive” each time. Moreover, the result in test [3] was inactive.
